In the library only some 3.5% were active in any assay of this set; here they are far more common.
RE007 growth inh: qHTS Assay for Inhibitors of the HIV-1 protein Vpr | Potency, µM (doses to about 92.2 µM), inactives show top-dose activity change, negative = less growth, actives largely listed as inhibitors | 360,000 tested, 0.21% active | AID 651644, 2012 | S. pombe RE007 Vpr strain, BacTiter-Glo ATP luminescence, 24 h; active = well fitted falling curve with a large enough effect; inconclusive = small, poorly fitted or top-dose-only effect; inactive = no such curve, though single readings can be large or run the other way; also: % is scaled to controls: 0 for no effect and ±100 for the full control effect; nearly all actives have a fitted effect of over 50% in size
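Fission yeast strain RE007, carrying one chromosomally integrated HIV-1 vpr copy, was seeded at OD 0.01 in PMG+AL medium with 23 nL pinned compound. After 24 h at 30 °C and 99% humidity, viability was read by BacTiter-Glo luminescence.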
Giardia FBPA inh-1: qHTS Assay for Inhibitors of Fructose-1,6-bisphosphate Aldolase from Giardia Lamblia | 290,000 tested, 0.71% active | A8B2U2 | Potency, µM (highest dose often 59.6 µM), for the others: at the highest dose activity, negative = inhibition, usual class: inhibitors | purified Giardia FBPA; also: % is scaled to controls: 0 for no effect and ±100 for the full control effect; nearly all actives have a fitted effect of over 55% in size
Target sequence (A8B2U2 whole entry, looked up): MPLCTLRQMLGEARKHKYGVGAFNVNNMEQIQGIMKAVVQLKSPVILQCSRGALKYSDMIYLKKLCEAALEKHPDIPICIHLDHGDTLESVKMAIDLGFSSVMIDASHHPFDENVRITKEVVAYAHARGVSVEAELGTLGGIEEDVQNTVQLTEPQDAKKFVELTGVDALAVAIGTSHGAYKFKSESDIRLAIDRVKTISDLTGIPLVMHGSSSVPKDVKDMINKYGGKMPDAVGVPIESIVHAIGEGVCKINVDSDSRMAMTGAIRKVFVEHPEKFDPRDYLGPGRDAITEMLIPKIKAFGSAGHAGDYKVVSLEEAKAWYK
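40 nM FBPA preincubated 10 min at RT with compound (up to 57.5 uM final), then substrate plus GAPDH/TPI/NAD/arsenate coupling and diaphorase/resazurin added. Fluorescence read after 20 min at RT, 525/598 nm.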
LmPK inh: qHTS Assay for Inhibitors of Leishmania Mexicana Pyruvate Kinase (LmPK) | 290,000 tested, 0.37% active | Potency, µM (series often up to 57.5 µM), for inactives: at the highest dose activity change, negative = inhibition, usual class: inhibitors | AID 1721, 2009 | purified LmPK, Kinase-Glo ATP luminescence, 1 h | Q27686; also: % is scaled to controls: 0 for no effect and ±100 for the full control effect
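Pyruvate kinase activity monitored as ATP production (luciferase luminescence). Conditions: 0.1 nM enzyme, 0.5 mM PEP, 0.1 mM ADP, 1 h, RT; normalized against uninhibited and no-enzyme wells.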
NS1 inh: qHTS Assay for Inhibitors of Influenza NS1 Protein Function | 270,000 tested, 0.4% active | Potency, µM (doses to about 46.1 µM), for the others: at the top dose activity, positive = more growth; calls by dose curve; also: actives are rising curves; nearly all actives have a fitted effect of over 50% in size
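Recovery from NS1-induced slow growth read by OD600 in budding yeast switched to galactose assay medium (pH 6.0, -URA) at 1:100 dilution. Compound 23 nl per well; the matching strain lacking NS1 serves as control.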
Tb PYK inh: qHTS of Trypanosoma Brucei Inhibitors | pyruvate kinase (Trypanosoma brucei), Q57TT1 | TbPYK enzyme, Kinase-Glo Plus ATP luminescence, 45 min | Potency, µM (doses to about 76.8 µM), for the others: top-dose activity, negative = inhibition, most hits filed as inhibitors | 410,000 tested, 0.12% active; also: % is scaled to controls: 0 for no effect and ±100 for the full control effect; nearly all actives have a fitted effect of over 50% in size
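Activity of T. brucei pyruvate kinase was followed by Kinase-Glo Plus luminescence after the enzyme reacted 45 min at room temperature with 130 uM ADP (final) and substrate. Test compounds were added before ADP at multiple concentrations.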
Sm TGR inh: qHTS Assay for the Inhibitors of Schistosoma Mansoni Peroxiredoxins | Schistosoma mansoni thioredoxin glutathione reductase (TGR), Q962Y6 | Potency, µM (doses to about 114 µM), without a hit: top-dose activity change, negative = inhibition, actives largely listed as inhibitors | AID 485364, 2010 | purified TGR, DTNB reduction, TNB absorbance 405 nm | 360,000 tested, 3% active; also: % is scaled to controls: 0 for no effect and ±100 for the full control effect; nearly all actives have a fitted effect of over 60% in size
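TGR 20 nM + NADPH 100 uM (dispensed conc.), cpd preinc 15 min RT; start with NADPH (500 uM addition) then DTNB (15 mM addition). Kinetic TNB absorbance, 405 nm filter. Four-parameter Hill fit across titration.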
Giardia growth: qHTS Assay for Inhibitors of Fructose-1,6-bisphosphate Aldolase from Giardia Lamblia: Giardia lamblia growth inhibition. shares compounds with Giardia FBPA inh-1. Giardia lamblia trophozoite growth inhibition. Potency, µM (series often up to 57.5 µM), for the others: at the top dose activity change, negative = inhibition, usual class: inhibitors. 1,500 tested, 5% active. AID 2785, 2010;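 also: trophozoites exposed to compound for 48 h at 37 °C; % is scaled to controls: 0 for no effect and ±100 for the full control effect; nearly all actives have a fitted effect of over 70% in size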
Mammalian tox: qHTS Assay for Inhibitors of Fructose-1,6-bisphosphate Aldolase from Giardia Lamblia: Mammalian cellular toxicity | shares compounds with Giardia FBPA inh-1 | mammalian cell viability counter-screen, qHTS | Potency, µM (top dose mostly 57.5 µM), for the others: top-dose viability change, negative = toxicity, most hits filed as inhibitors | 1,500 tested, 4% active;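 also: Chinese hamster ovary cells used as mammalian cytotoxicity surrogate; viability measured as cellular ATP by luminescence; compound exposure lasted 48 h before reading; % is scaled to controls: 0 for no effect and ±100 for the full control effect; nearly all actives have a fitted effect of over 60% in size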
Giardia FBPA inh-2: qHTS Assay for Inhibitors of Fructose-1,6-bisphosphate Aldolase from Giardia Lamblia: Primary screen confirmation; shares compounds with Giardia FBPA inh-1; purified Giardia aldolase enzyme activity, qHTS; Potency, µM (series often up to 57.5 µM), inactives show top-dose activity change, negative = inhibition, hits mostly inhibitors; 1,500 tested, 5% active; also: % is scaled to controls: 0 for no effect and ±100 for the full control effect; nearly all actives have a fitted effect of over 45% in size
Rabbit aldolase: qHTS Assay for Inhibitors of Fructose-1,6-bisphosphate Aldolase from Giardia Lamblia: Rabbit FBPA Selectivity; shares compounds with Giardia FBPA inh-1; Rabbit muscle FBPA enzyme inhibition, selectivity counter-screen; Potency, µM (doses to about 57.5 µM), for the others: at the highest dose activity, negative = inhibition, hits mostly inhibitors; 1,500 tested, 4% active; AID 2794, 2010; also: % is scaled to controls: 0 for no effect and ±100 for the full control effect; nearly all actives have a fitted effect of over 60% in size
Target sequence (P00883 whole entry, looked up): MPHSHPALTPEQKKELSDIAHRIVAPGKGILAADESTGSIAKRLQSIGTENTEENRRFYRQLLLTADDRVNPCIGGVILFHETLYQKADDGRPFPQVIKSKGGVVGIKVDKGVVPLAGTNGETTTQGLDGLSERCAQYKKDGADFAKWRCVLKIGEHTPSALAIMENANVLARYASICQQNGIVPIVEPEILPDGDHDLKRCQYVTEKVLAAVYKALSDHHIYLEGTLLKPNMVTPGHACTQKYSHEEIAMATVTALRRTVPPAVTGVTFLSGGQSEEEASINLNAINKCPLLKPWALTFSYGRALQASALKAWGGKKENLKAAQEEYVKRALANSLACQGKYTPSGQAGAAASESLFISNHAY
GAPDH counter: qHTS Assay for Inhibitors of Fructose-1,6-bisphosphate Aldolase from Giardia Lamblia: Coupling assay counterscreen confirmation; shares compounds with Giardia FBPA inh-1; GAPDH coupling enzyme counterscreen, biochemical, qHTS; Potency, µM (highest dose often 57.5 µM), inactives show at the top dose activity change, negative = inhibition, actives largely listed as inhibitors; 1,500 tested, 6% active; also: % is scaled to controls: 0 for no effect and ±100 for the full control effect; nearly all actives have a fitted effect of over 55% in size
Active calls of the source: *; u = inconclusive; x = no result given; [ ] = dose if it differs, or a comment. Unless noted, calls follow the shape of the dose curve; as a rule, active = well fitted curve in the direction sought with a large enough effect; inconclusive = small, poorly fitted or top-dose-only effect, or another doubt; inactive = no such curve, though single readings can be large; an effect the other way counts as inactive or inconclusive. Potency is read from the fitted curve at half-maximal effect.

SMILES | RE007 growth inh | Giardia FBPA inh-1 | LmPK inh | NS1 inh | Tb PYK inh | Sm TGR inh | Giardia growth | Mammalian tox | Giardia FBPA inh-2 | Rabbit aldolase | GAPDH counter
COCCCn1c(=O)c2ccccc2n2c(=S)[nH]nc12 | 2% | 7.1µM* | 9% | 9% | u | 7% | -21%[38.3 µM] | -5% | 7% | -2% | -16%
COc1cccc(NCc2cccn2-c2nnc(N3CCC(C)CC3)s2)c1 | x | x | x | x | 0% | -21% | x | x | x | x | x
O=S(=O)(/N=C(\Sc1ccccc1)c1ccccc1)c1ccc(Cl)cc1 | 7% | 8% | -1% | 5% | -4% | 0% | x | x | x | x | x
Cc1c2cnn(-c3ccccc3)c(=O)c2c(C)n1CC(=O)Nc1ccccc1Br | x | x | x | x | -1% | 1% | x | x | x | x | x
Cc1ccc2oc(=O)c3cnn(CC(=O)N4CCN(c5ccc(F)cc5)CC4)c3c2c1 | x | x | x | x | 1% | 1% | x | x | x | x | x
CCOC(=O)c1cccc(NC(=S)NC(=O)c2cccnc2)c1 | -6% | 10µM* | 3% | 6% | -5% | 22µM* | -12%[38.3 µM] | 3% | -10% | -10% | -2%
COc1ccccc1N1CCN(CC(=O)Nc2nc(C)c(C(=O)N(C)C)s2)CC1 | 2% | 11µM* | 1% | 7% | -1% | 3% | 9% | 4% | -3% | 14% | -16%
O=C(Nc1cccc(C(F)(F)F)c1)Nc1nnc(N2CCCCCC2)s1 | x | x | x | x | 1% | -6% | x | x | x | x | x
CC(C)(C)c1ccccc1OCCCCCn1ccnc1 | -10% | 18µM* | -1% | -4% | 47% | 1% | 68% | 8% | -14% | -20% | -13%
COc1ccc(CCNC(=O)CSc2nc(-c3ccc(F)cc3)cc(C(F)(F)F)n2)cc1OC | x | x | x | x | 2% | 3% | x | x | x | x | x
Cc1nc(C(F)(F)F)c(C(=O)N/N=C(\N)c2ccccn2)s1 | 4% | 4.5µM* | -2% | x | -3% | -7% | 32µM* | 40µM* | u | -21% | -26%
COc1ccc(NC(=O)CNC(c2ccccc2)c2ccccc2)cc1 | 7% | 20µM* | -3% | -8% | 2% | 0% | -11% | 3% | -2% | 1% | -1%
N[C@H](CC(=O)O)C(=O)O | x | -15% | x | x | 0% | x | x | x | x | x | x
O=C(c1cccc(F)c1)N1CCN(Cc2cccc(Br)c2)CC1 | -7% | 14µM* | -4% | -12% | 4% | 0% | 5% | 1% | 9% | 7% | 8%
CN(C)CCNC(=O)c1ccc(Cl)s1 | 15% | 3% | -3% | 8% | 2% | -9% | x | x | x | x | x
COc1cccc(CN2CCNCC2)c1 | -3% | 3.5µM* | 2% | 14% | -6% | -8% | u | -2% | 8% | 3% | 7%
Cc1c(Cl)cccc1NC(=O)CN1C(=O)COc2ccc(S(=O)(=O)Nc3ccccc3)cc21 | x | x | x | x | -7% | 4% | x | x | x | x | x
CCOC(=O)c1c(NC(=O)CN(C)C2CCN(C)CC2)sc(C(=O)Nc2ccccc2)c1C | 2% | 20µM* | 1% | x | 16% | 2% | u | -13% | 2% | 5% | 7%
COc1nc(N/N=C/c2ccc(-c3ccccc3[N+](=O)[O-])o2)nc(N2CCOCC2)n1 | x | 4.5µM* | -2% | 9% | -14% | -29% | -33%[38.3 µM] | -7% | u | u | 40µM*
COc1ccc(CN2CCN(Cc3ccc(C)cc3)CC2)c(OC)c1 | -13% | 14µM* | -3% | 2% | 1% | -23% | 19% | 1% | 3% | 1% | -2%
Cc1ccc2cc(C#N)c(N3CCN(C)CC3)nc2c1 | 3% | 5% | 4% | 0% | 5% | 0% | x | x | x | x | x
C/C(=N\NC(N)=S)c1ccc2c(c1)OCCO2 | -26% | 18µM* | 0% | -5% | -11% | -10% | u | -10% | 11% | 8% | 9%
Cc1cc(Oc2c(C(F)(F)F)oc3c(CN4CCC(C)CC4)c(O)ccc3c2=O)cc(C)c1Cl | x | x | x | x | 2% | 7% | x | x | x | x | x
CC(C)n1cnc2c(=S)nc[nH]c21 | x | 3.2µM* | -2% | 4% | -13% | 70% | 6%[38.3 µM] | -2% | -2% | -20% | u
O=C1C(=O)c2ccccc2-c2ccccc21 | u | 0.14µM* | -5% | -39% | 0% | u | 13µM* | 20µM* | 1.1µM* | 0.89µM* | 1.1µM*
Cc1cccc(Nc2sc(C(=O)c3ccc(Cl)cc3)c(N)c2C(N)=O)c1 | x | x | x | x | -3% | -12% | x | x | x | x | x
Cc1cc(C)n2c(=S)[nH]nc2n1 | 5% | 2.2µM* | 1% | 3% | 10µM* | -34% | -5%[38.3 µM] | 3% | -1% | u | -19%
Cc1[nH]c(=S)c(C#N)c(-c2ccco2)c1C(=O)N(C)C | 27% | 20µM* | 11% | x | u | -21% | u | 8% | -2% | -3% | 0%
CCOC(=O)Cc1csc(NC(=S)NC(=O)c2ccc(F)cc2)n1 | u | 7.9µM* | -7% | -13% | -6% | u | -27% | -4% | 12% | 7% | 9%
COc1cccc(N2CCN(CC(=O)Nc3ccccc3C(=O)NCCc3ccccc3)CC2)c1 | u | x | x | x | -2% | -15% | x | x | x | x | x
